# Laboratory results published in article PMC7862700, “An all-to-all approach to the identification of sequence-specific readers for epigenetic DNA modifications on cytosine”.
# How the values were obtained:
# Experiment in all cases: DAPPL (digital affinity profiling via proximity ligation, sequencing); 10 mM Tris-HCl pH 7.5, 50 mM NaCl, 1 mM DTT, 4% glycerol, room temperature, 30 min; GST-TFs on glutathione beads, 16-mer random dsDNA library, 0.1% formaldehyde crosslink after washing; high values mean tight binding
# FLI1 = molecular target: T1, FLI1 (Homo sapiens, UniProt Q01543 1-452); conditions: protein: recombinant; tags: N-terminal GST; dsDNA, one strand shown
# T1 sequence: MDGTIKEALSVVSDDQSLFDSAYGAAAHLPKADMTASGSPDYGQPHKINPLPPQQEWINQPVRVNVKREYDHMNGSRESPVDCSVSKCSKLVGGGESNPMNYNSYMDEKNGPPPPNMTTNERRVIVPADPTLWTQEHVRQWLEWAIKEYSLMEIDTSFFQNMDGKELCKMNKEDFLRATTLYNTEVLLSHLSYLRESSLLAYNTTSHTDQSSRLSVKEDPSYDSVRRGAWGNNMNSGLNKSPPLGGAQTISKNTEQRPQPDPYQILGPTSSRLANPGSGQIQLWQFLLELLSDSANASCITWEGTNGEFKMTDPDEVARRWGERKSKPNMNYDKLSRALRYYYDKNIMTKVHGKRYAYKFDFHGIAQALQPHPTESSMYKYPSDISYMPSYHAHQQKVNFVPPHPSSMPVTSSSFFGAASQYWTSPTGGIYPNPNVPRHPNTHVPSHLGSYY
# How it was run: (§1)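 Each value of binding signal is a hexamer's read frequency for a factor divided by the same hexamer's frequency in the tag-only sample. Barcoded, bead-captured GST fusions of human transcription factors made in yeast were pooled with that sample and incubated with 200 nmole of a random double-stranded 16-mer DNA library in Tris/NaCl/DTT/glycerol buffer at room temperature for 30 min. Washing, 0.1% formaldehyde crosslinking, proximity ligation, PCR and Illumina NextSeq500 sequencing followed.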
# ELK1 = molecular target: T2, ELK1 (Homo sapiens, UniProt P19419 1-428); conditions: protein: recombinant; tags: N-terminal GST; dsDNA, one strand shown
# T2 sequence: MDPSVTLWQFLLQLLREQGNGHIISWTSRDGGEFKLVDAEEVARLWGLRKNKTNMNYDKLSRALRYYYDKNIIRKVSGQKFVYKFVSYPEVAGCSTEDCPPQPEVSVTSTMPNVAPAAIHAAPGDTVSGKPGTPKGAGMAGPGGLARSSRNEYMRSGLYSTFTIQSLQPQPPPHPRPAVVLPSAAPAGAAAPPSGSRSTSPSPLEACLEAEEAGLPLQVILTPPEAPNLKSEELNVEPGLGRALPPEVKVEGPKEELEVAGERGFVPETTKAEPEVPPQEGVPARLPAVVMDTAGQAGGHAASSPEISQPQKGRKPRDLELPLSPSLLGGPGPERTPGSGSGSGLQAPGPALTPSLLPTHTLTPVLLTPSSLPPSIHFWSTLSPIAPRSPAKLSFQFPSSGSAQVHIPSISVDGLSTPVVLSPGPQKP
# How it was run: as §1
# GABPA = molecular target: T3, GABPA (Homo sapiens, UniProt Q06546 1-454); conditions: protein: recombinant; tags: N-terminal GST; dsDNA, one strand shown
# T3 sequence: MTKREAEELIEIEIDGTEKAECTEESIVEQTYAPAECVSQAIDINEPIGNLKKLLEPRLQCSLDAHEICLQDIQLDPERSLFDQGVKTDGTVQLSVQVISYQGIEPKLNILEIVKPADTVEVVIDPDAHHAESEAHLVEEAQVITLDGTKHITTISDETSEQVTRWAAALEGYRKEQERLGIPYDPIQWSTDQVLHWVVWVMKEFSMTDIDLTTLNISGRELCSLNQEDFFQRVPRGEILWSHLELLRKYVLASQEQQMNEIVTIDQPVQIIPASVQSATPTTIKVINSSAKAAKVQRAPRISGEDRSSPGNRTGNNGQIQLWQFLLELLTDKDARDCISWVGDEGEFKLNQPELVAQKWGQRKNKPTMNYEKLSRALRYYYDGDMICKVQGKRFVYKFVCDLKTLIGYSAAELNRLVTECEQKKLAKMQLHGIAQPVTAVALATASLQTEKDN
# How it was run: as §1
# ERG = molecular target: T4, ERG (Homo sapiens, UniProt P11308 1-479); conditions: protein: recombinant; tags: N-terminal GST; dsDNA, one strand shown
# T4 sequence: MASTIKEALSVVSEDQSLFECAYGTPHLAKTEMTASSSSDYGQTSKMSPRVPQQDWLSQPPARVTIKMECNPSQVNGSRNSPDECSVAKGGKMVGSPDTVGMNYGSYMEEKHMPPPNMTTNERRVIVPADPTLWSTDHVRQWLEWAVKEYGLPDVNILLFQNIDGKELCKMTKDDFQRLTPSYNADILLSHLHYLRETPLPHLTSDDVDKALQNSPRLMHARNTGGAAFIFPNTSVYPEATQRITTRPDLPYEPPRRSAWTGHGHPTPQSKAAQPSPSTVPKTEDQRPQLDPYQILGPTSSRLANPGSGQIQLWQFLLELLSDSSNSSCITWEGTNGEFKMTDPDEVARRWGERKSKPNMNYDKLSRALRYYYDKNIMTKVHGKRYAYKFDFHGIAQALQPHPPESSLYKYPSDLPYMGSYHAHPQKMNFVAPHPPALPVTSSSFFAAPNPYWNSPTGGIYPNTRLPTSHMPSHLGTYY
# How it was run: as §1
# ELF1 = ELF1 (Homo sapiens, UniProt P32519 1-619); conditions: protein: recombinant; tags: N-terminal GST; dsDNA, one strand shown
# How it was run: as §1
# EHF = molecular target: T5, EHF (Homo sapiens, UniProt Q9NZC4 1-300); conditions: protein: recombinant; tags: N-terminal GST; dsDNA, one strand shown
# T5 sequence: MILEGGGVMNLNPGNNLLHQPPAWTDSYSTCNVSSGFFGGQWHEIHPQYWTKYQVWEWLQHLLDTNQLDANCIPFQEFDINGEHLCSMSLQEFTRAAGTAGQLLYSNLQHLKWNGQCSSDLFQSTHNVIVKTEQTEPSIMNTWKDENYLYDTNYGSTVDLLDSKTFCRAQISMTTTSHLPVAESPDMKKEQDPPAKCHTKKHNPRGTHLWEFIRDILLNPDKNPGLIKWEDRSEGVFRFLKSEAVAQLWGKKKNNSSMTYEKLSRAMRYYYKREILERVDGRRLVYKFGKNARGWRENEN
# How it was run: as §1
# SPI1 = SPI1 (Homo sapiens, UniProt P17947 1-270); conditions: protein: recombinant; tags: N-terminal GST; dsDNA, one strand shown
# How it was run: as §1
# SPIB = SPIB (Homo sapiens, UniProt Q01892 1-262); conditions: protein: recombinant; tags: N-terminal GST; dsDNA, one strand shown
# How it was run: as §1
# ELK3 = molecular target: T6, ELK3 (Homo sapiens, UniProt P41970 1-407); conditions: protein: recombinant; tags: N-terminal GST; dsDNA, one strand shown
# T6 sequence: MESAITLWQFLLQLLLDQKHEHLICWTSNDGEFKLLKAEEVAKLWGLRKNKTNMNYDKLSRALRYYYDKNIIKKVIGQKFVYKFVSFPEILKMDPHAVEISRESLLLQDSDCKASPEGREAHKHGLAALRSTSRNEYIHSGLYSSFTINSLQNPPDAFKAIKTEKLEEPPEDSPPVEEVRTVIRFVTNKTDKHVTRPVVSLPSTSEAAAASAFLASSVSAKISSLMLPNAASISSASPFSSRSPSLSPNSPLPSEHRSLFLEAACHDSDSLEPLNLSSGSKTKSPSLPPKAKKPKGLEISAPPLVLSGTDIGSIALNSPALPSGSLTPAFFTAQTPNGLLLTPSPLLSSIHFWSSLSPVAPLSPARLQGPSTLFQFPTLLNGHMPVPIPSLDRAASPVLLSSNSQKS
# How it was run: as §1
# FEV = molecular target: T7, FEV (Homo sapiens, UniProt Q99581 1-238); conditions: protein: recombinant; tags: N-terminal GST; dsDNA, one strand shown
# T7 sequence: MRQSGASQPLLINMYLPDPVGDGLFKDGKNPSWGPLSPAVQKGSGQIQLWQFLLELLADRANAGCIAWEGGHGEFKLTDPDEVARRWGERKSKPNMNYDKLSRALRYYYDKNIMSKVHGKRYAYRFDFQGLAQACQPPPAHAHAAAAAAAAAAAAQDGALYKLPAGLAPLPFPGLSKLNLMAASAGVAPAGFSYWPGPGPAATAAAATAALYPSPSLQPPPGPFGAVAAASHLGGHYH
# How it was run: as §1
# ETV5 = ETV5 (Homo sapiens, UniProt P41161 1-510); conditions: protein: recombinant; tags: N-terminal GST; dsDNA, one strand shown
# How it was run: as §1
# HSF1 = HSF1 (Homo sapiens, UniProt Q00613 1-529); conditions: protein: recombinant; tags: N-terminal GST; chain copies: 3; dsDNA, one strand shown
# How it was run: as §1
# SPIC = molecular target: T8, SPIC (Homo sapiens, UniProt Q8N5J4 1-248); conditions: protein: recombinant; tags: N-terminal GST; dsDNA, one strand shown
# T8 sequence: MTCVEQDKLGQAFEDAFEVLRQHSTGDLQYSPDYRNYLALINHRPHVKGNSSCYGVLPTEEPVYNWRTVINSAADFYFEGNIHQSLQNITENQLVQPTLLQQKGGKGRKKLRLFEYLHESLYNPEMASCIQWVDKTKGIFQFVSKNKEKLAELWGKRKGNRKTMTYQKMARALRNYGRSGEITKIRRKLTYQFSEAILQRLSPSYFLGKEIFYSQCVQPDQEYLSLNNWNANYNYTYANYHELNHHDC
# How it was run: as §1
# ELF4 = ELF4 (Homo sapiens, UniProt Q99607 1-663); conditions: protein: recombinant; tags: N-terminal GST; dsDNA, one strand shown
# How it was run: as §1
# ELK4 = molecular target: T9, ELK4 (Homo sapiens, UniProt P28324-2 1-405); conditions: protein: recombinant; tags: N-terminal GST; dsDNA, one strand shown
# T9 sequence: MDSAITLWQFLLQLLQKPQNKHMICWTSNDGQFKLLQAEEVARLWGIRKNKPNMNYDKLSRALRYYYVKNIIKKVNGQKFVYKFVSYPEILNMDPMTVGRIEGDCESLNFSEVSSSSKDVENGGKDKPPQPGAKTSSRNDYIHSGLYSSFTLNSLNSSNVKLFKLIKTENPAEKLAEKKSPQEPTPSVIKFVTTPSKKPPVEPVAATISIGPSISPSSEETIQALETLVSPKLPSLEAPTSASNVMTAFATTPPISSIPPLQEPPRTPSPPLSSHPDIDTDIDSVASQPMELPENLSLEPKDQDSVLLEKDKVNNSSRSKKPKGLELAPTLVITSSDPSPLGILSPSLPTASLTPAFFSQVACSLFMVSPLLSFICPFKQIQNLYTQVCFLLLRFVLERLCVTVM
# How it was run: as §1
# ETV2 = molecular target: T10, ETV2 (Homo sapiens, UniProt O00321 1-342); conditions: protein: recombinant; tags: N-terminal GST; dsDNA, one strand shown
# T10 sequence: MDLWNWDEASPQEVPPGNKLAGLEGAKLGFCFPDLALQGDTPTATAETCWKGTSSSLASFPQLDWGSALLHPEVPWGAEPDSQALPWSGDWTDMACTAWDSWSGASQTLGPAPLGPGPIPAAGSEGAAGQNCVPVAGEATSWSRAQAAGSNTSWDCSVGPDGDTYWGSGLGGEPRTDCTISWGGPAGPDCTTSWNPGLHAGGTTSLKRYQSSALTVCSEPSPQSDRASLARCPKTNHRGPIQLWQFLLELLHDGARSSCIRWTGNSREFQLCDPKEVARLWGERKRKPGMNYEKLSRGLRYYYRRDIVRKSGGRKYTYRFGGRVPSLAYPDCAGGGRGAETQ
# How it was run: as §1
# ELF3 = molecular target: T11, ELF3 (Homo sapiens, UniProt P78545 1-371); conditions: protein: recombinant; tags: N-terminal GST; dsDNA, one strand shown
# T11 sequence: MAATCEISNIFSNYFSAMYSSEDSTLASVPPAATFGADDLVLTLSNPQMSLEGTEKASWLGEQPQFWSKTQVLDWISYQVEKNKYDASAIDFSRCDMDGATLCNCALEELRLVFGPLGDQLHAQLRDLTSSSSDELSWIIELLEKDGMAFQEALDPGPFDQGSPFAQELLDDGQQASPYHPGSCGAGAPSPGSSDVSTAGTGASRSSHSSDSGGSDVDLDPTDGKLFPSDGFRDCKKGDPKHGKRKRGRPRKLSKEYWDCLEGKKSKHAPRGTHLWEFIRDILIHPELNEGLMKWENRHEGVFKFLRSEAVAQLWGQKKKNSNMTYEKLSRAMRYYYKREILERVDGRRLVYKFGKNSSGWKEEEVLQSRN
# How it was run: as §1
# CRX = CRX (Homo sapiens, UniProt O43186 1-299); conditions: protein: recombinant; tags: N-terminal GST; dsDNA, one strand shown
# How it was run: as §1
# ETV1 = ETV1 (Homo sapiens, UniProt P50549 1-477); conditions: protein: recombinant; tags: N-terminal GST; dsDNA, one strand shown
# How it was run: as §1
# ETV1, sequence (P50549 whole entry): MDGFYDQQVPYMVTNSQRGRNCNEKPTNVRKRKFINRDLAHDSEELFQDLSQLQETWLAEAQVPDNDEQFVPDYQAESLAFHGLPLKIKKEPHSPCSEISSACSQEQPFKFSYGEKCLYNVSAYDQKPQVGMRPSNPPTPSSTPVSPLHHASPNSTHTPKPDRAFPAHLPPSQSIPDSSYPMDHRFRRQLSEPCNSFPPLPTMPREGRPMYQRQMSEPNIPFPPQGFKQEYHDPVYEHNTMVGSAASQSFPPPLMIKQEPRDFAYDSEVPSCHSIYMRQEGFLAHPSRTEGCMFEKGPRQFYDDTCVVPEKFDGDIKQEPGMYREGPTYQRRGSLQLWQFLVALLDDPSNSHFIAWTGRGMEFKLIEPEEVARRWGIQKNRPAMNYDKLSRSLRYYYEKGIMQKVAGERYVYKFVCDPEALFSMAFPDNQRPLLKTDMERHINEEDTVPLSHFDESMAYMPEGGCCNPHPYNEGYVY
# SPIB, sequence (Q01892 whole entry): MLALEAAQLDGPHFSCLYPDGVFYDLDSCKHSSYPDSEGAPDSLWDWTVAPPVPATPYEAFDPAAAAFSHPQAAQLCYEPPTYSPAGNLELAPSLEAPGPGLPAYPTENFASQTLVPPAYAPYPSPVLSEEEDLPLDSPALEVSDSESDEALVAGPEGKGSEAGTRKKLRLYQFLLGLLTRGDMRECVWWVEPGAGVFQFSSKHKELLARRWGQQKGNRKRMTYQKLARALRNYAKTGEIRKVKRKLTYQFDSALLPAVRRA
# HSF1, sequence (Q00613 whole entry): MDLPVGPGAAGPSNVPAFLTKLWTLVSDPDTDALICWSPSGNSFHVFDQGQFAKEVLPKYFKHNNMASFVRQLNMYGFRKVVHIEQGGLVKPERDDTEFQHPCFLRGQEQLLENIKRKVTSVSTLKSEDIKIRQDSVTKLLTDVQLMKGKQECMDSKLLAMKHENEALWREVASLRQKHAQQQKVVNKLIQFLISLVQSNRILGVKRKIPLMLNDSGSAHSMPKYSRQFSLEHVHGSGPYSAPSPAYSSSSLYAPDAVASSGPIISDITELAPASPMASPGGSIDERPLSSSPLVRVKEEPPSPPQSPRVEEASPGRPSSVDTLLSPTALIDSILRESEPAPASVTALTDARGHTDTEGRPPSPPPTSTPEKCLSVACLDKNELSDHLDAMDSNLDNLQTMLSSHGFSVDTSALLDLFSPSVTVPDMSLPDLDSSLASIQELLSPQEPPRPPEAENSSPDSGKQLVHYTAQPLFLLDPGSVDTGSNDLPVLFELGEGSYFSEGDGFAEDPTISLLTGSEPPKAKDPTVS
# CRX, sequence (O43186 whole entry): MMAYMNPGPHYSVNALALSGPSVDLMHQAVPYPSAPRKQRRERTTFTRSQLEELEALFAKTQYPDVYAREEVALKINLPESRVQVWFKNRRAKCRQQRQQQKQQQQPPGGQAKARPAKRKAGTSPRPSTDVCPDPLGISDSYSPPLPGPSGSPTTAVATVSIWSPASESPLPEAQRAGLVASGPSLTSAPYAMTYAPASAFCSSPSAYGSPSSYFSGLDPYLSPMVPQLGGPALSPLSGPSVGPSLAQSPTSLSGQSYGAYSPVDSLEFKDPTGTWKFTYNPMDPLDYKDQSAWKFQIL
# ETV5, sequence (P41161 whole entry): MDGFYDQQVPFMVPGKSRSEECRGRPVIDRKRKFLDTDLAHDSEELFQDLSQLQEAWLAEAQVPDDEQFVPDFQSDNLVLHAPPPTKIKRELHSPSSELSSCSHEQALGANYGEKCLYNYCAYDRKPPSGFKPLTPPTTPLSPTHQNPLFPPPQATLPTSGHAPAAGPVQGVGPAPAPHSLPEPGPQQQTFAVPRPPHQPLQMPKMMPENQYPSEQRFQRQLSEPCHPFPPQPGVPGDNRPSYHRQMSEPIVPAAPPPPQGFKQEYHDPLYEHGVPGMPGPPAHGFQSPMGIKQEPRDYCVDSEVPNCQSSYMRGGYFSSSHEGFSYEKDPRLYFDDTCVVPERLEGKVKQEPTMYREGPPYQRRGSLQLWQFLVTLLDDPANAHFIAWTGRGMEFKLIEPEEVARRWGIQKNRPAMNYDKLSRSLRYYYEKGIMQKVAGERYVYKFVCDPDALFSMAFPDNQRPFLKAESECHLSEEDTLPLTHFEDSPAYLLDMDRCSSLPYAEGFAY
# ELF1, sequence (P32519 whole entry): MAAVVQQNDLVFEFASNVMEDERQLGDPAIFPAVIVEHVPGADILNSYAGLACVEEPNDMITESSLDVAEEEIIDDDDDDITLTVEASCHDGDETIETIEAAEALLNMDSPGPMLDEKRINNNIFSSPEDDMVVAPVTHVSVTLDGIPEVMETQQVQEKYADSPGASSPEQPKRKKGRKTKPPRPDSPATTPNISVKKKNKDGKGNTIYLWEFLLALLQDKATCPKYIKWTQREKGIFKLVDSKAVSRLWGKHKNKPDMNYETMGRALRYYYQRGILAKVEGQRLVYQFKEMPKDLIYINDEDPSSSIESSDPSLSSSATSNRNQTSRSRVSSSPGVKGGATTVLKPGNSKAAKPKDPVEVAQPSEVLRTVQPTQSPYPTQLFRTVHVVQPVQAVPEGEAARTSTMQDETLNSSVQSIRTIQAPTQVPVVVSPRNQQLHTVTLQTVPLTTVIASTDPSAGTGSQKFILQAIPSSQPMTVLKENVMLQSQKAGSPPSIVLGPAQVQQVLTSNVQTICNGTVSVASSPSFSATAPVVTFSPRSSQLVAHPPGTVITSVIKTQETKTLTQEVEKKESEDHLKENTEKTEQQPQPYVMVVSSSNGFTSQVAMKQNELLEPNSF
# ELF4, sequence (Q99607 whole entry): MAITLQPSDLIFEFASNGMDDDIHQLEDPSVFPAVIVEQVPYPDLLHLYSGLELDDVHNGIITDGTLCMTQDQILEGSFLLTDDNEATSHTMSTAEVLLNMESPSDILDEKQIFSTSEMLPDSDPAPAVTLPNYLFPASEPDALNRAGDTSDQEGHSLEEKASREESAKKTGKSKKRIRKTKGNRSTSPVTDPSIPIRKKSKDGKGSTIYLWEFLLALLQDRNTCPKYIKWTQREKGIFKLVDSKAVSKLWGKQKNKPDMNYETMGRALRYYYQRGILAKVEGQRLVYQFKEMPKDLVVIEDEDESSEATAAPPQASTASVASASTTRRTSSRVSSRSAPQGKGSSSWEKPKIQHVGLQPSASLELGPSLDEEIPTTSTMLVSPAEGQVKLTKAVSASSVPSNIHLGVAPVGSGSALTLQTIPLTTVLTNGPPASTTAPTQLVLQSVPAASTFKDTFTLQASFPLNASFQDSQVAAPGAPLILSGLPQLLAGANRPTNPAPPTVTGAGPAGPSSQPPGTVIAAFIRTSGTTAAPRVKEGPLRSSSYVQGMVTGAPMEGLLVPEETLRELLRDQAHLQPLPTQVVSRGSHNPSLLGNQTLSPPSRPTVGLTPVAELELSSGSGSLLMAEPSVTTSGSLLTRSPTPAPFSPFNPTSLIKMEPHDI
sequence,measurement,setting,value
CATCCT,binding signal,FLI1,"1.68 fold enrichment (6-mer frequency, TF over GST control)"
same,binding signal,ELK1,"1.65 fold enrichment (6-mer frequency, TF over GST control)"
same,binding signal,GABPA,"1.51 fold enrichment (6-mer frequency, TF over GST control)"
same,binding signal,ERG,"1.75 fold enrichment (6-mer frequency, TF over GST control)"
same,binding signal,ELF1,"1.64 fold enrichment (6-mer frequency, TF over GST control)"
same,binding signal,EHF,"1.62 fold enrichment (6-mer frequency, TF over GST control)"
same,binding signal,SPI1,"1.59 fold enrichment (6-mer frequency, TF over GST control)"
same,binding signal,SPIB,"1.7 fold enrichment (6-mer frequency, TF over GST control)"
same,binding signal,ELK3,"1.68 fold enrichment (6-mer frequency, TF over GST control)"
same,binding signal,FEV,"1.59 fold enrichment (6-mer frequency, TF over GST control)"
same,binding signal,ETV5,"1.63 fold enrichment (6-mer frequency, TF over GST control)"
same,binding signal,HSF1,"1.12 fold enrichment (6-mer frequency, TF over GST control)"
same,binding signal,SPIC,"1.63 fold enrichment (6-mer frequency, TF over GST control)"
same,binding signal,ELF4,"1.62 fold enrichment (6-mer frequency, TF over GST control)"
same,binding signal,ELK4,"1.51 fold enrichment (6-mer frequency, TF over GST control)"
same,binding signal,ETV2,"1.63 fold enrichment (6-mer frequency, TF over GST control)"
same,binding signal,ELF3,"1.59 fold enrichment (6-mer frequency, TF over GST control)"
same,binding signal,CRX,"1.21 fold enrichment (6-mer frequency, TF over GST control)"
same,binding signal,ETV1,"1.55 fold enrichment (6-mer frequency, TF over GST control)"
